Assays:
[1] = target: T1, Aspartate--tRNA(Asp/Asn) ligase (Mycobacterium tuberculosis (strain ATCC 25618 / H37Rv)) (UniProt P9WFW3); experiment: Assay for Asp RNA synthetase-1 from Mycobacterium tuberculosis; format: functional; design: scale not given: direction of the effect not stated beside the values; details: 30 µM; note: in the data most compounds retested in dose-response had high values
T1 sequence (whole entry): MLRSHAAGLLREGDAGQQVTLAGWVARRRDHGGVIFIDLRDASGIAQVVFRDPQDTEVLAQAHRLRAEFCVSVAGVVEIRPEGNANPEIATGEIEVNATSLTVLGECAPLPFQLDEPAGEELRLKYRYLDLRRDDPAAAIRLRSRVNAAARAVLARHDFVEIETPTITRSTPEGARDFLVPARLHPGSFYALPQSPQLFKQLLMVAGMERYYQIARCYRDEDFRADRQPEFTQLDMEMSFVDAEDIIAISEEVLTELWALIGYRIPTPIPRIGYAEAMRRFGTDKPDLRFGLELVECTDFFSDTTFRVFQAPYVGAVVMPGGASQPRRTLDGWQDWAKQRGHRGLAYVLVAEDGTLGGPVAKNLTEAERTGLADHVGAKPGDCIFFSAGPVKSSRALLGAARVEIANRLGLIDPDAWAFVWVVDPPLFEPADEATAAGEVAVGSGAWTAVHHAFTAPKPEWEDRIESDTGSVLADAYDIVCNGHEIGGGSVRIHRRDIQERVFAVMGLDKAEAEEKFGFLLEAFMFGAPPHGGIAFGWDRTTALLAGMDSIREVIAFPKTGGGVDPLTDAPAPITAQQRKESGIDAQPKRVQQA

[2] = target: Shiga toxin 2 (Escherichia coli O157:H7) (UniProt P09385+P09386); experiment: E. coli 0.157:H7 Shiga Toxin SOP - stx2 screening assay; format: functional; design: scale not given: direction of the effect not stated beside the values; details: 30 µM

Compound	Percent Effect [1] [%]	Percent Effect [2] [%]
Cc1nc(C2CCCN2CC(=O)N(Cc2ccsc2)C2CC2)no1 (stereo not given)	0.787	0.717
Cc1ccc(CCN2CCC(N(C)Cc3noc(C4CC4)n3)C2)cc1 (stereo not given)	-2.9	-69.9
Cc1ccc(NC2CCN(C(=O)c3cc[nH]n3)CC2)nn1	-1.83	18.1
COCCC(=O)N1CCC2(COCc3cnc(-c4ccccc4)nc32)C1 (stereo not given)	-4.87	-3.09
c1csc(-c2nc(CN3CCOC(Cn4cccn4)C3)co2)c1 (stereo not given)	9.95	13.2
Cn1cnc2c1CCN(CCS(=O)(=O)c1ccccc1)C2	-1.69	0.397
CC(C)C(C)NC(=O)Nc1ccccc1CN1CCOCC1 (stereo not given)	3.91	9.92
Cc1cc(CNC(=O)N2CCCN(Cc3ccccc3)CC2)no1	-4.23	9.91
CCn1ccnc1CN1CCC(N(C)Cc2ncc(C)o2)C1 (stereo not given)	-4.45	-39.6
COCCNC(=O)C1(c2ccccc2C)CCOCC1	-1.82	19.2
COCC1CC2(CCN(C(=O)c3ccc(OC)c(Cl)c3)CC2)CO1 (stereo not given)	0.918	-4.71
COCCNC(=O)Nc1ccc(F)c(C(N)=O)c1	3.91	-19.7
Cc1cnccc1N1CCCN(C(=O)CCCS(N)(=O)=O)CC1	-1.55	-11.6
CCC(CNC(=O)c1ccc(Br)o1)N1CCc2ccccc2C1 (stereo not given)	1.73	8.06
Cc1ccccc1-c1noc(CN2CCn3c(nnc3C3CC3)C2)n1	-0.7	-48.8
Cc1nc(C)n(CC2CCCN(Cc3cccc(C#N)c3)C2)n1 (stereo not given)	3.85	25.5
O=C(CCc1ccc(Br)cc1F)NS(=O)(=O)c1ccc2c(c1)OCCO2	7.79	13.8
CS(=O)(=O)N1CCC2(CC1)CC(CC(=O)NC1CC1)c1ccccc12 (stereo not given)	6.15	4.11
O=C(N1CCC(Nc2cccnn2)CC1)C1(c2ccc(F)cc2)CC1	4.44	-20.3
CCCNC(=O)CNc1ccc(C(=O)N2CCCCC2C)cc1C (stereo not given)	3.79	10.6
Cc1ccc(C(=O)N2CCO[C@H]3[C@@H](OCc4ccccn4)CC[C@@H]32)o1	6.63	-6.16
CC(C)c1noc(CCCC(=O)N2CCN(Cc3ccncc3)CC2)n1	3.6	-20.6
Cc1cccc2c1cnn2CCCNC(=O)CCCC(=O)O	15.5	-61.8
Cc1noc(C(C)N2CCN(CCCN3CCCC3=O)CC2)n1 (stereo not given)	0.409	4.39
Cc1ccccc1CN1CCC2(COCc3cnc(N(C)C)nc32)C1 (stereo not given)	-3.4	-15.8

Compound	Percent Effect [1] [%]	Percent Effect [2] [%]
Cc1nn(-c2ccccc2)cc1C(=O)N1CCCC(n2cccn2)C1 (stereo not given)	-5.22	-27.4
Cc1cc(C)cc(N(C)S(=O)(=O)c2cc(C(=O)O)cs2)c1	2.79	-3.14
CC(C)c1n[nH]c(C2CN(C(=O)c3csnn3)CCO2)n1 (stereo not given)	-5.03	-13.5
CNS(=O)(=O)c1ccc(CNC(=O)NCC2CCCO2)cc1 (stereo not given)	0.75	25.4
Cc1cc(C)n(CC2CN(CCOc3cccc(F)c3)CCO2)n1 (stereo not given)	3.93	36.7
Cc1ccc(C)c(NC(=O)N(C)Cc2cnn(C)c2)c1	-1.13	19.8
COc1ccc(Br)c(C(=O)NCC2CCN(S(=O)(=O)C3CC3)CC2)c1	-8.22	-0.843
CC(=O)N1CCCN(C(=O)c2cnc3n[nH]c(C)c3c2)CC1	-0.871	19.4
COCC(=O)N1CCC(c2nc3ccc(-c4ccccc4)cn3n2)CC1	-2.8	-19.6
Cc1ncsc1C(=O)Nc1cccc(OCC(F)F)n1	-0.449	1.86
CCc1nc(CN2CCCN(C(=O)c3c(C)noc3C)CC2)cs1	1.9	-25.2
Clc1ccccc1CN1CCc2nc(C3CCCCN3)ncc2C1 (stereo not given)	1.4	-35.9
CNC(=O)[C@H]1C[C@H]2OCC[C@H]2N(Cc2cccc3ccccc23)C1	0.598	-15.6
COc1ccc(CN(C)C(=O)NCc2c(C)cc(C)[nH]c2=O)cc1	0.281	31.7
Cc1cc(CN2CCOCS2(=O)=O)ccc1F	1.64	3.93
Cc1csc(C2CCCCN2C(=O)CN(C)C2CC2)n1 (stereo not given)	-4.06	-4.47
Cc1nc(C2CCCN(C(=O)c3sccc3C3CC3)C2)no1 (stereo not given)	-0.613	0.602
Cc1ncc(CNC(=O)Cc2ccc(Cl)cc2)c(C2CCCN2C)n1 (stereo not given)	0.551	15.8
Cn1cnc2c1C(COCC1CCOCC1)CN(C(=O)c1ccoc1)C2 (stereo not given)	2.22	-11.7
Cc1cc(C)n(CC2CCCN2CCS(=O)(=O)c2ccccc2)n1 (stereo not given)	-0.833	-9.51
CS(=O)(=O)CC(=O)N1C[C@H]2CCC[C@@]2(COCc2ccccn2)C1	4.11	-6.39
CCc1ccc(NC(=O)c2cnc(N3CCN(C)CC3)nc2C)cc1	-0.248	-28
Cc1cccc(NC(=O)Cn2ncc(SCC(N)=O)c(Cl)c2=O)c1C	-2.73	5.03
O=C(c1cccn1Cc1cccs1)N1CCCC1Cn1cccn1 (stereo not given)	-0.702	14.5
c1ccc(CNC2CCc3ncnn3C2)nc1 (stereo not given)	-0.856	-65.4

Compound	Percent Effect [1] [%]	Percent Effect [2] [%]
COc1ccc(OCc2sc(C3(O)CCCNCC3)nc2C)cc1 (stereo not given)	5.08	7.21
Cn1cc(Br)c(=O)c(NS(=O)(=O)c2ccc(F)cc2)c1	-2.87	-1.63
CCOC1CCCN(C(=O)NCCc2ccn(-c3ccccc3)n2)C1 (stereo not given)	0.577	12.9
O=C(NCC1CC1)[C@H]1C[C@H]2OCC[C@H]2N(Cc2ccsc2)C1	4.96	13.4
CCN(Cc1ccco1)C(=O)c1cc(OC)c2c(c1)OCCO2	3.71	-2.41
Cc1cnc(N2CCC3(CCN(CC4CC4)C3=O)CC2)nc1	-3.05	-8.57
CCCn1[nH]cc/c1=N\C(=O)CN1CCn2c(nnc2C2CC2)C1	-2.17	25.6
Cc1nc(C)n(CC2CCCN2Cc2nc3ccccc3n2C)n1 (stereo not given)	-7.69	5.05
COc1ncccc1C(=O)NCC(C)Oc1cccnc1 (stereo not given)	-5.57	-2.36
CCOc1ccccc1C(=O)NS(=O)(=O)c1ccc2c(c1)OCCCO2	-0.534	19.9
CN1CCCN(C(=O)c2ccc3c(c2)nc(N2CCOCC2)n3C)CC1	-3.09	-5.95
Cc1nn2cccnc2c1C(=O)N1CCCC(n2ccnc2)C1 (stereo not given)	6.28	-29.8
N#Cc1ccc(N2CCN(C(=O)c3cc(C4CC4)[nH]n3)CC2)c(F)c1	-6.09	-10.4
O=C(c1cc(F)ccc1F)C1CCN(C(=O)c2ccc(=O)[nH]n2)CC1	0.519	28.6
CNC(=O)c1cc2c(nc1NCC1CC1)CCN(S(=O)(=O)C1CC1)CC2	7.68	-5.47
Cc1cccc(C(=O)N2CCN(S(C)(=O)=O)[C@@H](C)C2)c1C	-3.1	-11.5
CC(C)(C)N1CCCN(C(=O)c2csc(S(N)(=O)=O)c2)CC1	-2.95	-17.3
Cc1cnc(CN(Cc2ccccc2)CC(O)c2cccs2)cn1 (stereo not given)	-1.43	-15.5
Cc1nn(C)c(N(C)C)c1CNCCCN(C)S(C)(=O)=O	-6.1	-43.8
Cn1cc(N2CC3(CCN(Cc4cccs4)CC3)OCC2=O)cn1	-0.729	-20.1
CCn1cnnc1C1CCN(C(=O)c2ccc3cc[nH]c3c2)CC1	-3	-9.96
COc1ccc(CN2CCn3cc(Cn4cccn4)nc3C2)cc1	6.63	-37.1
CC(=O)N1CCN(C(=O)C(C)n2cncn2)CC1 (stereo not given)	-4.44	1.67
Cn1ccnc1CNC1CCCN(Cc2noc(C3CC3)n2)C1 (stereo not given)	-0.413	-13.4
CC(C)(C)c1nnc(CN2CCN(CC(O)c3ccccc3)CC2)o1 (stereo not given)	-8.31	10.2

Compound	Percent Effect [1] [%]	Percent Effect [2] [%]
CCOc1cc(C)nc(N2CCN(C(=O)CC)CC2)n1	0.408	12.8
CCOCC1CN(S(C)(=O)=O)Cc2cnn(CC3CCOCC3)c21 (stereo not given)	5.17	-7.39
CC(C)c1nc(C2CCCN2CCc2ccncc2)no1 (stereo not given)	1.61	-7.28
CN1CCN(CC2CC2)C(=O)c2cnc(N3CC[C@@H](O)C3)nc21	3.75	-9.73
N#Cc1ccc(C(=O)NCCCNc2ccc(C(F)(F)F)cn2)cc1	-4.52	28.9
O=C(Nc1cnccn1)[C@H]1COC[C@H]2CN(C3CCCC3)C[C@H]21	-3.53	8.55
CC(Oc1ccccc1C(F)(F)F)C(=O)NCCC(=O)N(C)C (stereo not given)	-1.14	8.25
C1CC(CN2CCOCC3(CCN(C4CCOCC4)C3)C2)CCO1 (stereo not given)	3.19	-4.37
Cc1nn(C)c2c(N3CCN(C(=O)C4CCC4)CC3)ncnc12	-3.19	-37.9
COCCN1CC[C@@H]2OC[C@H](C(=O)NCc3cccs3)C[C@@H]2C1	2.37	-14.7
CN(C)C(=O)C1(CCCc2ccncc2)CCCN1 (stereo not given)	-0.998	11.3
CCc1nc(C2CCCN2Cc2nccn2Cc2ccccc2)no1 (stereo not given)	-2.22	12.2
Cc1cn(-c2ccccc2)nc1NS(=O)(=O)c1cccc(C(=O)O)c1	2.62	-5.83
CN1CC(=O)N(c2cnn(C)c2)CC12CCN(C(=O)c1ccsc1)C2 (stereo not given)	0.595	-1.99
Cn1cc(C(=O)N[C@@H]2CN(Cc3cccs3)[C@@H]3CCCO[C@@H]32)cn1	1.75	-2.87
COc1ccc(CN2CCc3ncnc(C4CCOC4)c3CC2)cc1 (stereo not given)	-0.146	-53.7
CCc1nc(C2CCCN2C(=O)CCc2ccc3c(c2)OCO3)no1 (stereo not given)	3.41	6.69
COC(=O)Cn1c(=O)nc2n1C(=O)N(c1ccccc1)C2	1.18	-22.6
CNc1nc(C2CCCN2C(C)=O)nc2c1CCN(CC1CC1)C2 (stereo not given)	1.43	-7.13
CNC(=O)c1nc2c(s1)CCN(C(=O)c1cccnc1)CC2	2.01	-18.2
CN1CC(=O)N(c2cccc(F)c2)CC12CCN(Cc1cccnc1)C2 (stereo not given)	2.03	-14.7
O=S(=O)(Cc1ccccc1)NCc1ccco1	-3.04	4.92
Cc1nn(C)c2c(N3CCN(C(=O)c4ccccc4)CC3)ncnc12	0.348	-28.7
Cc1cn(CC(=O)NC2CCN(C(=O)C3CC3)CC2)c2ccccc12	2.13	6.97
O=C(CCC1CCN(Cc2ncc[nH]2)CC1)Nc1ccccc1Cl	0.166	-7.7

— ChEMBL document CHEMBL3988442, “University of Dundee, Small-Polar-MMV Screening Library” (2021)
